Results on 17 molecules are retold here after PubChem BioAssay.

Unmarked numbers belong to inactive results. How the calls were made is not given here.

The target of this test is Pantothenate synthetase (Mycobacterium tuberculosis (strain ATCC 25618 / H37Rv)) (UniProt P9WIL5). The experiment in a line: Recombinant Mtb pantothenate synthetase (PanC) inhibitors, coupled enzyme, confirmatory (AID 375).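 Further: 0% = full reaction with vehicle and 100% = no enzyme background.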 The settings on record: coupled enzyme assay; at 10 µM, active compounds read high.
Sequence of Pantothenate synthetase (Mycobacterium tuberculosis (strain ATCC 25618 / H37Rv)) (P9WIL5 whole entry, looked up): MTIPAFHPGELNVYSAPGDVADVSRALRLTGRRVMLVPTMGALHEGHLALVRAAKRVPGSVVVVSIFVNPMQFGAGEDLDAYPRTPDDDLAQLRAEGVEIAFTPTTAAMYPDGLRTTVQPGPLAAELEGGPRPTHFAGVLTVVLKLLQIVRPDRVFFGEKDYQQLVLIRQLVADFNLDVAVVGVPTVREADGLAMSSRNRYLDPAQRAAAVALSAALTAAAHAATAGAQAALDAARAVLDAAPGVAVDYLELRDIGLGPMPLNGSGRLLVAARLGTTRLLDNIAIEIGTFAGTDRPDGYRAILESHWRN

What is called inhibition is the percentage by which the read-out fell short of the control. For the molecule `Cn1c(SCc2cccc3ccccc23)nnc1-c1ccco1`, the inhibition was 0%.

With `COC(=O)CCSCc1cn2cc(Cl)ccc2n1`, the inhibition is 0%. The value for `CCOC(=O)N1CCC(NC(=O)c2ccc3c(c2)sc2nc(-c4cccc(OC)c4)cn23)CC1` was 0%; that for `COc1ccc(C(=O)Nc2ccc(S(=O)(=O)Nc3nccnc3OC)cc2)cc1OC` was 0%; that for `CCOC(=O)C(NCc1ccccc1OC)(NC(C)=O)C(F)(F)F` (configuration not stated) was 0%.

On to `CCOc1ccc(OCC)c(NS(=O)(=O)c2ccc3c(c2)n(C)c(=O)c(=O)n3C)c1`, for which the inhibition was 3%. For `COC(=O)Nc1ccc(NC(C)=O)cc1`, the inhibition was 0%. As to `CCCOc1nc(N)c(C#N)c(-c2ccccc2F)c1C#N`, the inhibition was 4%. In the case of `Clc1ccccc1-c1nnc2sc(-c3ccccn3)nn12`, the inhibition was 0%. Under `O=c1c2cc3ccccc3n2cnn1Cc1ccccc1F` stands 0%. Under `Cc1ccc(S(=O)(=O)N2CCOCC2)cc1C(=O)Nc1ccccn1` stands 0%; under `C=CCn1c2ccccc2c2nnc(SCC(=O)NC(C(=O)OC)C(C)C)nc21` (configuration not stated), 4%. Under `COc1cccc(C(=O)OCn2nnc3ccccc3c2=O)c1` stands 0%; under `CC(C)c1ccc(S(=O)(=O)N2CCN(CCC(=O)Nc3ccc(N(C)C)cc3)CC2)cc1`, 5%. Regarding `COC(=O)c1c(NC(=O)CSc2nnnn2C)sc(C)c1C`, the inhibition was 0%. Under `c1ccc2c(c1)CNc1ccccc1C2` stands 0%; under `CCOC(=O)C1=C(C)NC(C)=C(C(=O)OC)C1c1cccc(Cl)c1Cl` (configuration not stated), 4%.
